# Screens deposited in PubChem BioAssay by National Center for Advancing Translational Sciences (NCATS).
# Most compounds without a hit are left out; they make up all but 14% or so of the library.
# A350 fluor – compounds fluorescent in Alexa 350 spectral region; Compound autofluorescence, 340/450 nm, Alexa 350 dye-equivalents; active compounds read high; max dye-equivalent concentration, M; 11% of 59,000 active; in the data active means max dye-equivalent concentration above about 10 nM; inconclusive means mostly about 1.1 nM to 9.6 nM
# AID923 – qHTS Assay for Allosteric/Competitive Inhibitors of Caspase-1: Spectroscopic Profiling in AFC Spectral Region. compound fluorescence, AFC spectral region (405/520 nm). Potency, µM (highest dose often 57.5 µM), for inactives: top-dose fluorescence increase, usual class: activators. 1.1% of 75,000 active; further: potency means the concentration at half of the fitted maximal effect; 0% is about no effect
#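 Baseline compound fluorescence (AFC region, 405 nm ex/520 nm em) taken from the intercept of kinetic reads with 50 nM caspase-1 and 5 uM Ac-WEHD-AFC; normalized to an on-plate AFC standard curve; compounds titrated up to 57 uM.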
# CRE-bla Fsk – CRE-bla signaling modulation under forskolin stimulation; Potency, µM (highest dose often 38.2 µM), inactives show at the highest dose activity change, negative = inhibition, hits mostly activators; CHO CRE-bla reporter (cAMP response element driving beta-lactamase), forskolin EC10, beta-lactamase ratio; 2.5% of 71,000 active; active means well fitted activation curve with a large enough effect in the signal ratio, with a control signal flat, not every such curve was filed as active; inconclusive means small, poorly fitted or top-dose-only effect, or effect the other way, or a change in a side signal; the % refers to the signal ratio; further: potency means the concentration at half of the fitted maximal effect; % of control where 0% means no effect
#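 Cells were plated overnight at 37 °C, exposed to compound titrations plus EC10 NKH 477 for 3 h, then given CCF4 dye for 2 h at room temperature. Blue/green (460/530 nm) ratio was converted to %Activity and AC50 values calculated.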
# 4MU fluor – compound fluoresces in the 4-MU spectral region; max dye-equivalent concentration, M; AID 589; 11% of 59,000 active; compound autofluorescence, 340/450 nm, 4-MU equivalents; active compounds read high; in the data active means max dye-equivalent concentration above about 10 nM; inconclusive means mostly about 1.1 nM to 9.6 nM
#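 Compounds in 100 mM Tris, pH 8.0, incubated 15 min at room temperature, then fluorescence read at 340 nm excitation/450 nm emission. Signal converted to 4-MU dye-equivalent concentration using an on-plate six-point 4-MU standard curve.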
# HADH2 inhib – inhibitors of human HADH2 dehydrogenase | Q99714 | recombinant HADH2, NADH fluorescence, beta-hydroxybutyryl-CoA | Potency, µM (top dose mostly 57.1 µM), without a hit: at the highest dose activity change, negative = inhibition, actives largely listed as inhibitors | 3.4% of 73,000 active | AID 886; further: potency means the concentration at half of the fitted maximal effect; on the % scale 0 is the no-effect control and ±100 the full control effect; nearly all actives have a fitted effect of over 60% in size
# Target sequence (Q99714 whole entry, looked up, one chain of several): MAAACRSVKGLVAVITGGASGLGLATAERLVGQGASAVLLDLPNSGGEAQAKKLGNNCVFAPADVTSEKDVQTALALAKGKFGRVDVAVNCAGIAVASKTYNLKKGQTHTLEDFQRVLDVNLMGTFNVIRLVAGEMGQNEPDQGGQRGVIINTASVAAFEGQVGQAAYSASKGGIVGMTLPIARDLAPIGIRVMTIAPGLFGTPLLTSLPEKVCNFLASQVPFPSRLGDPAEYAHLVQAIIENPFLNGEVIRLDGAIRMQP
#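 20 nM HADH2 + cpd, 15 min RT; add 1 mM NAD+/90 uM beta-hydroxybutyryl-CoA; kinetic fluorescence 360/450 nm, 4 min. Tris-HCl pH 9.0, 0.01% Tween-20.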
# HSD17B inhib – blocks hydroxysteroid 17-beta dehydrogenase activity. recombinant HSD17B10, NADH fluorescence kinetic. Potency, µM (titrated, usually from 57.1 µM), for the others: top-dose activity change, negative = inhibition, actives largely listed as inhibitors. 7.6% of 75,000 active;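 further: the protocol describes HADH2 (HSD17B10) and not the HSD17B4 of the title; potency means the concentration at half of the fitted maximal effect; on the % scale 0 is the no-effect control and ±100 the full control effect; nearly all actives have a fitted effect of over 70% in size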
#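 Activity followed as NADH fluorescence increase (ex 360, em 450 nm) every 30 seconds for 4 min, using final 90 uM beta-hydroxybutyryl CoA and 1 mM NAD+. Recombinant His-tagged enzyme, 20 nM, pH 9.0 Tris buffer, 15 min compound preincubation.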
# Numbers without * were called inactive; i = inactive; ? = inconclusive; . = no result shown; [ ] = dose if it differs, or a comment. Unless noted, the call rests on the fitted dose curve; in most records, active means well fitted curve in the direction sought with a large enough effect; inconclusive means small, poorly fitted or top-dose-only effect, or another doubt; inactive means no such curve, though single readings can be large; an effect the other way counts as inactive or inconclusive.
SMILES,A350 fluor,AID923,CRE-bla Fsk,4MU fluor,HADH2 inhib,HSD17B inhib
Cc1nc(N2CCCC2)c2nnn(Cc3ccccc3Cl)c2n1,i,1.7%,2.51µM*,i,-8.1%,0.1%
Cc1cc(=O)oc2cc(OCC3CC(c4ccc(N(C)C)cc4)=NO3)ccc12 (configuration not stated),1.1e-08M*,-0.3%,-6.7%,1.02e-08M*,-5.7%,25.1µM*
N#CC1=C(N)C(C#N)(C#N)C(c2cccnc2)C2COCC=C12 (configuration not stated),?,12.1%,0.4%,?,60.6%,i
Cc1cccn2c(=O)c3cc(C(=O)N4CCc5ccccc54)n(C)c3nc12,1.07e-07M*,7.8%,?,1.09e-07M*,10.1%,?
CC(C)=NO[C@@H](C)c1cn([C@H](CO)Cc2ccccc2)nn1,.,-1.6%[11.5 µM],.,.,-12.5%[11.4 µM],3.8%[11.4 µM]
CCc1nnc(NC(=O)CSc2nc3ccccc3s2)s1,i,0.6%,?,i,?,31.6µM*
CCC1=C2CC[C@H]3C(=O)N(CC)C(=O)[C@H]3[C@H]2[C@@]2(Cc3ccccc3)C(=NCC3CC3)OC(=O)N2C1=O,.,0.2%,.,.,.,7.8%
COC(=O)C/C=C\[C@H](C)[C@@H](OCc1ccccc1Br)C(C)C,.,-2.3%[11.5 µM],.,.,-6.1%[11.4 µM],4.2%[11.4 µM]
COc1cccc(C2Nc3ccccc3C(=O)N2O)c1O (configuration not stated),?,0.0%,?,i,-9.0%,-2.0%
CCc1nnc(NC(=O)CSc2nc(-c3ccc(OC)cc3)ns2)s1,1.82e-08M*,0.0%,?,1.52e-08M*,0.2%,2.0%
COc1cc(/C=N/NC(=O)c2cc(-c3ccccc3)n[nH]2)cc(OC)c1OC,.,-1.7%,.,.,-28.6%,-8.7%
CC1CCCN(C/C(O)=C(\C#N)c2nc3ccccc3[nH]2)C1 (configuration not stated),i,0.4%,-4.8%,i,8.6%,0.6%
O=C1c2ccccc2S(=O)(=O)N1CC(O)COc1ccc(Cl)cc1 (configuration not stated),5.33e-06M*,.,.,4.89e-06M*,.,.
c1ccc(CNc2ncncc2-c2ccc3c(c2)OCO3)cc1,i,4.3%,8.1%,i,?,?
CCC1(C)Cc2nc3sc(C(=O)O)c(N)c3cc2CO1 (configuration not stated),4.2e-08M*,7.8%,12.1%,3.25e-08M*,-21.1%,?
COc1ccc(-c2cc(C(=O)O)[nH]n2)cc1OC,i,-0.7%,0.7%,i,-5.7%,6.8%
Cc1cc(C)n2nc(SCC(=O)Nc3ccc(F)cc3)nc2n1,.,2.8%,5.01µM*,.,9.2%,10.2%
CCc1c(C)n2nc(C)cc2[nH]c1=O,?,0.5%,?,i,?,20µM*
CCCCN(CC)CCNC(=O)c1cc2c(=O)n(C)c3ccccc3c2n1C,.,0.5%,?,.,?,31.6µM*
c1c[nH]c(CN2CCN(Cc3ncc[nH]3)CC2)n1,i,-0.7%[11.5 µM],-4.7%[7.6 µM],i,0.0%[11.4 µM],4.2%[11.4 µM]
O=C(CN1C(=O)c2ccccc2C1=O)Nc1cccnc1,i,-0.8%,?,i,-0.4%,1.3%
COc1cc(OC)cc(C(=O)N(Cc2cc3cc(C)ccc3[nH]c2=O)C(C)C)c1,?,3.3%,-3.0%,?,1.4%,?
CN(C)c1nc(N)nc(CSc2nc3cc(Cl)ccc3o2)n1,i,0.5%,2.51µM*,i,8.5%,-4.3%
c1ccc(OCCn2c(-c3ccco3)nc3ccccc32)cc1,.,0.0%,.,.,?,31.6µM*
